High-throughput results deposited in PubChem by The Scripps Research Institute Molecular Screening Center.
Hits are enriched below; roughly 4.1% of the tested compounds scored in any of these assays.
hgDAF-12 ag = agonists of H. glycines DAF-12 nuclear receptor. HEK293 GAL4-hgDAF12 UAS-luciferase reporter, agonist luminescence; normalized to butyrate control. activation, % at 6.8 µM. 370,000 compounds, 1.8% hits. AID 687014;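 active = activation above a cutoff set at the mean of all screened compounds plus 3 SD, cut at about 10% in these data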
DAX1 inh-1 = NR0B1 (DAX1) inhibition | P51843 | HEK293 Gal4-DAX1 luciferase reporter, luminescence | inhibition, % at 6.75 µM | 340,000 compounds, 0.99% hits | AID 504766;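 active = inhibition above the mean over all tested compounds plus 3 SD, cut at about 4.2% in these data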;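 also: inhibition shows as a rise in luminescence from relieved DAX1 repression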
Target sequence (P51843 207-470 limits assumed): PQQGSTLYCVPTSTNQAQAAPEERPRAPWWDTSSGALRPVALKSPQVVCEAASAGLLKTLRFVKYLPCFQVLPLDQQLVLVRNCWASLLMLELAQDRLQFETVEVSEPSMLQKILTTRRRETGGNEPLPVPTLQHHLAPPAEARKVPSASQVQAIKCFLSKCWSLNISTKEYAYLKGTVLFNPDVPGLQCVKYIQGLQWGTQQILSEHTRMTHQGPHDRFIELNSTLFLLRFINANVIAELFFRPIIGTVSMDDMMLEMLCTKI
ssDAF-12 act = activators of S. stercoralis DAF-12 nuclear receptor; HEK293 ssDAF-12/GRIP1 lit1-tk-luc reporter, luminescence; % of 3 µM dafachronic acid response; activation, % at 6.8 µM; 370,000 compounds, 1% hits; AID 652126;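 active = activation above the mean over all tested compounds plus 3 SD, cut at about 0.9% in these data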
hcDAF-12 act = activates DAF-12 receptor from parasite H. contortus | 370,000 compounds, 1.4% hits | HEK293 hcDAF-12 lit1-tk-luc reporter, luminescence; 0% DMSO, 100% Δ7-dafachronic acid | activation, % at 6.8 µM | AID 652067;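 active = activation above the mean of all tested compounds plus 3 SD, cut at about 5.5% in these data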
DAX1 inh-2 = DAX1 (NR0B1) inhibition, primary screen. 370,000 compounds, 1.1% hits. AID 652010. HEK293T StAR-luciferase reporter, SF-1/DAX-1 repression relief. inhibition, % at 6.8 µM;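 active = inhibition above the mean over all tested compounds plus 3 SD, cut at about 3.6% in these data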;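 also: higher inhibition means more luminescence from relief of DAX-1 repression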
Hits are given with their value; 0 = inactive; - = no result given.

SMILES | hgDAF-12 ag | DAX1 inh-1 | ssDAF-12 act | hcDAF-12 act | DAX1 inh-2
CCCc1cc(C(=O)Nc2nccs2)cs1 | 12 | 0 | 0 | 0 | 0
CCOC(=O)NC(=O)c1cn(Nc2ncc(C(F)(F)F)cc2Cl)c(=O)[nH]c1=O | 0 | 0 | 0 | 0 | 0
N/C(=N\OC(=O)c1ccc(Cl)cc1)c1ccccn1 | 0 | 0 | 0 | 0 | 4.2
Cc1nn(-c2ccccc2)c(N)c1N=Nc1cccnc1 | 11.5 | 0 | 0 | 0 | 0
O=C(NCc1ccco1)c1c2c(nc3ccccc13)CCC2 | 0 | 0 | 0 | 0 | 0
CN(C)C=Nc1ccc(Cn2cnc3nc4ccc(Cl)cc4cc3c2=O)cc1 | 0 | - | 0 | 0 | 0
Cc1ccc(-c2cc3c(N=O)c4ccccc4c-3n[nH]2)cc1 | 0 | 0 | 0 | 0 | 0
CCOC(=O)C1=NN(c2cccc(Cl)c2)C2=NC(C)=C(C(=O)OC)C(c3cccs3)N12 (stereo unspecified) | 0 | 5.6 | 0 | 0 | 0
O=C(NN1CC(C(=O)OCc2ccc(Cl)cc2Cl)CC1=O)c1ccccc1 (stereo unspecified) | 0 | 0 | 0 | 0 | 0
Cc1cccc(/N=C/c2sc3ccccc3c2O)n1 | 0 | 0 | 0 | 0 | 0
COC(=O)c1ccc(COc2ccc3ccc(=O)oc3c2)o1 | 0 | 0 | 0 | 0 | 0
COc1ccc(NC(=O)CCC(=O)OC(C(=O)c2ccccc2)c2ccccc2)cc1 (stereo unspecified) | 0 | 0 | 0 | 0 | 0
CC(=O)c1ccc(NC(=O)Nc2ccc3c(c2)nc(C)n3C)cc1 | 0 | 0 | 0 | 0 | 4.0
COc1ccc2c(c1)CCCN2C(=O)C1CCCN(S(=O)(=O)c2ccc(C(C)(C)C)cc2)C1 (stereo unspecified) | 0 | - | 0 | 0 | 0
Clc1ccccc1CSc1ncn(-c2ccccc2)n1 | 11 | 0 | 0 | 0 | 0
C[C@H](CO)N1C[C@H](C)[C@@H](CN(C)C(=O)Nc2ccccc2)Oc2ccc(NC(=O)Nc3ccccc3)cc2C1=O | 0 | 0 | 0 | 0 | 0
CCOC(=O)[C@]12CCCC=C1N(CCCOC)C(=O)[C@@H]2CC(=O)N1CCSCC1 | 0 | - | 0 | 0 | 0
O=C(Nc1ccc([N+](=O)[O-])cc1)N1CCc2ccccc2C1 | 0 | 0 | 0 | 0 | 0
COc1ccc(NC(=O)C2C(c3ccc4c(c3)OCO4)=Nc3ccccc3N2C(C)=O)cc1 (stereo unspecified) | 0 | - | 0 | 6.2 | 0
COc1cccc(-c2nnc3sc(-c4ccco4)nn23)c1 | 0 | 4.2 | 0 | 0 | 0
CCCC1CCC(=NNC(=O)OC(C)(C)C)CC1 (stereo unspecified) | 0 | 5.8 | 0 | 0 | 0
Cc1cc2nc3ccc(N(C)C)cc3nc2cc1N | 0 | 0 | 1.1 | 6.3 | 4.4
CCCc1cn(CC(C)n2c(=O)c3ccccc3n2Cc2cc(C(C)C)no2)nn1 (stereo unspecified) | 0 | - | 0 | 0 | 0
Cc1ccc(C(=O)Nc2c3c(nn2-c2ccccc2)CS(=O)(=O)C3)cc1C | 0 | 0 | 0 | 5.8 | 0
COc1cccc(NC(=O)CSc2nc3c([nH]c4ccccc43)c(=O)n2C)c1 | 0 | 0 | 0 | 6.4 | 0
SMILES | hgDAF-12 ag | DAX1 inh-1 | ssDAF-12 act | hcDAF-12 act | DAX1 inh-2
Cc1cc2ccccc2nc1-c1ccccc1F | 0 | 0 | 0 | 0 | 0
CCCOc1ccc(C(=O)Nc2ccc3c(c2)OCCO3)cc1 | 12.6 | 0 | 0 | 5.7 | 0
COc1ccc(NC(=O)NC(C)C2CC3CCC2C3)cc1 (stereo unspecified) | 0 | 0 | 17 | 0 | 0
CCCCCCCCN1C(=O)[C@@H](CC(=O)NCCc2ccccc2OC)C[C@@]2(C(=O)OC)C1=C[C@H](C(C)C)O[C@@H]2C1CC1 | 0 | - | 0 | 0 | 0
CCn1cc(Br)c(C(=O)Nc2nccs2)n1 | 11 | 0 | 0 | 6.0 | 0
O=C(c1ccc(Br)cc1)N1CCC(C(=O)N2CCN(c3ccccc3)CC2)CC1 | 0 | 0 | 0 | 0 | 0
Clc1ccc(-c2nc3ccc(Cl)cn3c2Cc2ccsc2)cc1 | 11.1 | - | 0 | 0 | 3.8
C=CCNc1nnc(-c2ccncc2)s1 | 0 | 0 | 0 | 0 | 0
COc1ccc(-c2nnc(SCC(=O)NN=C(C)c3cccc4ccccc34)n2-c2ccc(C)cc2)cc1 | 0 | - | 0 | 0 | 0
CCc1ccc(NC(=O)Nc2ccc3c(c2)CCC3)cc1 | 0 | 0 | 0 | 0 | 3.7
CCOc1ccc(-c2noc(-c3csc([C@@H]4C[C@H](O)[C@@H](CO)O4)n3)n2)cc1 | 0 | - | 0 | 0 | 0
O=S(=O)(c1ccc(Br)cc1)N1CCN=C1SCc1cccnc1 | 0 | 0 | 0 | 0 | 0
COCCNc1c(-c2ccc(OC)c(OC)c2)nc2ccc(Cl)cn12 | 0 | 0 | 0 | 0 | 0
CCn1c(SCC(=O)Nc2ccccc2C)nc2nc3c(cc2c1=O)COC(C)(C)C3 | 0 | 5.5 | 0 | 0 | 0
CCOC(=O)C1(Cc2ccccc2C)CCCN(Cc2cn(C)nc2C)C1 (stereo unspecified) | 0 | 6.1 | 0 | 0 | 0
O=C(NCc1ccco1)c1cnc2sccn2c1=O | 0 | 0 | 0 | 0 | 0
COC(=O)c1cscc1NC(C)=O | 0 | 0 | 0 | 0 | 0
O=C(N/N=C/c1ccc(F)cc1)c1ccccc1 | 12.8 | 5.2 | 0 | 0 | 0
CCCCn1cnc2c(oc3ccccc32)c1=O | 12 | 0 | 0 | 0 | 0
CCC/C(=N\NC(=O)C1CC1)c1ccccc1 | 0 | - | 0 | 0 | 0
Cc1ccc2nc(SCc3nc4ccccc4c(=O)[nH]3)[nH]c2c1 | 11 | 0 | 0 | 0 | 0
c1ccc(-c2nc(NC3CCCC3)c3ccccc3n2)cc1 | 0 | 0 | 0 | 0 | 0
Cc1nc2ccc(NC(=O)Cc3ccsc3)cc2s1 | 0 | 0 | 1.3 | 5.8 | 0
CCC1(c2ccc(F)cc2)NC(=O)N(CC(=O)NCC(=O)Nc2cccc(C)c2C)C1=O (stereo unspecified) | 0 | 0 | 0 | 0 | 0
COC(=O)c1ccc2nc(-c3ccccc3)c(Cc3ccc(C)cc3)n2c1 | 0 | - | 0.9 | 0 | 0
SMILES | hgDAF-12 ag | DAX1 inh-1 | ssDAF-12 act | hcDAF-12 act | DAX1 inh-2
O=C(NC1=NCCS1)Nc1ccccc1 | 11 | 0 | 0 | 0 | 0
COc1cccc(NC(=O)Nc2ccc3c(c2)CCC3)c1 | 12 | 0 | 0 | 0 | 4.1
Cc1cc2nc(-c3ccc(SCc4ccc(C(=O)O)cc4)nc3)[nH]c2cc1C | 12.1 | 0 | 0 | 0 | 0
O=C(CC(C(=O)O)c1ccc(Cl)cc1Cl)c1ccc(Cl)cc1 (stereo unspecified) | 0 | 0 | 0 | 5.9 | 0
COc1ccc([C@H]2Cc3cccc(O)c3C(=O)O2)cc1O | 0 | 0 | 0 | 0 | 0
CCOc1ccccc1/C=N/Nc1ccc(Cl)nn1 | 0 | 0 | 1.0 | 0 | 0
c1ccc2sc(-c3ccc4c(c3)OCO4)nc2c1 | - | 0 | - | - | -
Cc1ccc(-n2nc3c(c2NC(=O)C2CCCC2)CS(=O)(=O)C3)cc1 | 0 | 0 | 0 | 0 | 0
Cc1ccc(Cl)cc1N1C(=O)CC(Sc2ncccn2)C1=O (stereo unspecified) | 0 | 4.7 | 0 | 0 | 0
CS(=O)(=O)c1ccc2nc(NC(=O)c3ccc(S(=O)(=O)NCC4CCCO4)cc3)sc2c1 (stereo unspecified) | 0 | 5.4 | 0 | 0 | 0
CC1(C)CC(=O)C(N=Nc2cc(Cl)c(Cl)c(Cl)c2)=C(O)C1 | 0 | 0 | 0 | 0 | 0
